# PubChem BioAssay (Tox21)
# Records with an inconclusive call do not appear. A number with no mark means an inactive call. Calls follow the shape of the dose curve; as a rule, active = well fitted cell-killing curve with a large enough effect in the repeat runs; inconclusive = weak or mixed curves, or effect the other way; inactive = no such curve, though single readings can be large or run the other way.
# Test: qHTS assay to identify small molecule agonists of the estrogen receptor alpha (ER-alpha) signaling pathway in the presence of an antagonist - cell viability counter screen (AID 1259386);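 also: cells exposed to compounds for 22 h at 37 °C before the viability read; nearly all actives have a fitted effect of over 30% in size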
# Settings: VM7Luc4E2 viability, CellTiter-Fluor fluorescence, 22 h; series mostly up to 92.4 µM; activity change, negative = cytotoxicity: at the top concentration
# Summary of the method: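 VM7Luc4E2, stripped-serum pre-culture 5 d; 24hr plating; +ICI-182,780 10.0nM final; cpds 15 conc, 22hr, 37C/5% CO2; CellTiter-Fluor added at 21hr, fluorescence 1hr later.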
# % is scaled to controls: 0 for no effect and ±100 for the full control effect.
row,Compound,"activity change, negative = cytotoxicity"
1,COc1ccnc(CS(=O)c2nc3ccc(OC(F)F)cc3[nH]2)c1OC (stereo not drawn),-3.24% [at 42.5 µM]
2,O=C(O)c1ccc(S(=O)(=O)O)cc1C(=O)O,-6.32%
3,COS(=O)(=O)C(F)(F)F,-0.937%
4,CCOCC(O)COc1ccc(NC(=O)CC[S+](C)C)cc1 (stereo not drawn),2.37% [at 42.5 µM]
5,CC(CC=O)c1ccccc1 (stereo not drawn),-4.77%
6,CCOC(=O)C(=O)CCc1ccccc1,2.53% [at 42.5 µM]
7,CCCCCCCCO[C@@H]1O[C@H](CO)[C@@H](O)[C@H](O)[C@H]1O,0.538%
8,CCOC(=O)Cc1cccc2ccccc12,1.98%
9,CCO[C@H](Cc1ccc(OCCc2ccc(OS(C)(=O)=O)cc2)cc1)C(=O)O,0.0162% [at 42.5 µM]
10,Cc1cc(C(=O)O)ccc1[N+](=O)[O-],8.82%
11,CCN(CC)CCNC(=O)c1cc(Br)c(N)cc1OC,-2.47% [at 42.5 µM]
12,OC[C@H]1O[C@@H](OCCc2ccc(O)cc2)[C@H](O)[C@@H](O)[C@@H]1O,3.16% [at 42.5 µM]
13,C=C1[C@H]2CC[C@@H]3[C@H]2C(C)(C)CCC[C@]13C,0.739%
14,C=CCOc1ccccc1OCC(O)CNC(C)C (stereo not drawn),-4.46% [at 42.5 µM]
15,CCOC(=O)c1cccnc1,3.9% [at 42.5 µM]
16,NCC(=O)O,6.54% [at 19 µM]
17,CN1Cc2cc(C(=O)N3CCC(C4CCNCC4)CC3)ccc2NC(CC(=O)O)C1=O (stereo not drawn),2.53% [at 42.5 µM]
18,O=C1C(O)=C(O)C(=O)C(O)=C1O,-3.09% [at 42.5 µM]
19,Cc1[nH]c(C)c(Cl)c(=O)c1Cl,-1.35% [at 19 µM]
20,O=C(O)CNCC(=O)O,-4.75% [at 8.39 µM]
21,O=C(CS)Nc1ccccc1,2.04% [at 42.5 µM]
22,Cc1ncc(CO)c(C=O)c1O,-2.87% [at 42.5 µM]
23,O=C1CCCCCCCCCCCC(=O)OCCO1,-2.67%
